Assay outcomes from PubChem BioAssay.
HSF1 activator: HSF-1 activators, primary screen, NIH3T3-HGL cells, MG132 stress, luminescence, single point; 300,000 compounds, 1.7% hits; NIH3T3-HGL HSF-1 luciferase reporter, 8 h; 100% = twice DMSO control signal; activation, % at 9 µM;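 active = mean replicate activation of at least 50% with a set share of replicates each reaching 50%; inconclusive = only one of those two conditions met; inactive = mean below 50% and too few replicates reaching it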;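 note: 0% = median of the neutral control wells and 100% = twice that signal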
HSF1 inhib: HSF1 inhibitors in luciferase reporter cells, primary screen, cell-based, NIH3T3, luminescence | NIH3T3-HGL HSE-luciferase, MG132-induced, luminescence 8 h; stronger effect = lower value | activity change, negative = inhibition, % at 7.5 µM (by protocol) | 300,000 compounds, 0.77% hits | AID 2098, 2009;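 active = more than half of replicate wells show activity change below -50%, luminescence cut by over half; inconclusive = some wells, but at most half, below -50%; inactive = no replicate well below -50%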;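 note: luciferase reports HSF-1 transcriptional activity via heat shock element; 0% = median of DMSO wells and -100% = zero luminescence signal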
MITF TRPM1 HTS: activators of MITF-driven TRPM1 promoter reporter, primary screen, cell-based, SK-MEL-5, luciferase, single point; activation, % at 12.5 µM; 300,000 compounds, 0.75% hits; SK-MEL-5 TRPM1-promoter luciferase, 24 h; % of positive control, neutral wells = 0;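 active = mean activation of at least 80% with every replicate also reaching 80%; inconclusive = mean reaches 80% but some replicate falls short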;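 note: 0% = neutral control wells and 100% = parthenolide positive control wells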
Wnt act: Wnt/beta-catenin pathway activators, primary screen, cell-based, plate reader, single point; Wnt/beta-catenin reporter cell assay, activator; activation, % at 9.35 µM; 300,000 compounds, 1.2% hits; AID 743398, 2014; in the data active = activation above about 30%, passing the limit was not always enough; inconclusive = no clear call, values can overlap the other calls;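 note: 0% = neutral control wells and 100% = positive control wells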
esBAF inh: Bmi1 luciferase reporter increase in mESCs, primary screen, esBAF inhibitor project, mouse ES cells, Bmi1 luciferase knock-in, single point. 24 h; 100% = twice the neutral-well signal. reporter increase, % at 12.5 µM. 350,000 compounds, 2% hits. AID 602393, 2012; in the data active = activation above about 40%; inconclusive = no clear call, values can overlap the other calls;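 note: 0% = median of the plate's neutral control wells and 100% = double that signal; a rise in the Bmi1 reporter signal indicates esBAF inhibition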
SMARCA2 activ: SMARCA2 (BRM) function activators, primary screen, cell-based, luminescence, high throughput | MG213 cells, MMTV-luciferase reporter, dexamethasone, overnight | 370,000 compounds, 1% hits | activation, % at 9.1 µM; in the data active = activation above about 7.8%;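 note: 0% = vehicle wells and 100% = reference activator wells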
An asterisk follows results filed as active. In the library only some 4.3% were active in any assay of this set; here they are far more common.

Results for CO[C@@H]1CN(C)C(=O)c2cc(NC(=O)c3ccno3)ccc2OC[C@@H](C)N(S(C)(=O)=O)C[C@H]1C ?
esBAF inh: -6.6

How did CCOc1ccc(NC(=O)C2CCCN(c3nn4c(=O)cc(C)nc4s3)C2)cc1 (stereo not given) do in these assays?
HSF1 activator: -69.2; HSF1 inhib: -62.0*; MITF TRPM1 HTS: 2.4; Wnt act: 1.5; esBAF inh: -4.6; SMARCA2 activ: -0.3

How did Cc1ccc(C(=O)NNC(=O)c2ccc3ccccc3c2)cc1 do in these assays?
MITF TRPM1 HTS: 46.9; Wnt act: -0.9; esBAF inh: 67.0*; SMARCA2 activ: 2.1

Results for COc1ccc(CNC(=O)c2ccc(C(C)(C)C)cc2)cc1 ?
HSF1 activator: 38.2; HSF1 inhib: 19.7; MITF TRPM1 HTS: 102.2*; Wnt act: 6.4; SMARCA2 activ: 6.4

What do the screens show for `CC(NC(=O)CSc1n[nH]c(N)n1)c1ccccc1` (stereo not given)?
HSF1 activator: 3.0; HSF1 inhib: 0.2; MITF TRPM1 HTS: -8.1; Wnt act: -1.5; esBAF inh: 6.7; SMARCA2 activ: -0.7

How did O=[N+]([O-])c1ccccc1/C=N/OCc1ccccc1 do in these assays?
HSF1 activator: 36.8; HSF1 inhib: 21.4; MITF TRPM1 HTS: 101.1*; Wnt act: 24.2; esBAF inh: 64.6*; SMARCA2 activ: 5.4

How did O=C(CSc1nc(N2CCCCC2)nc(N2CCCCC2)n1)c1ccccc1 do in these assays?
HSF1 activator: 24.3; HSF1 inhib: 4.8; Wnt act: 0.1; esBAF inh: -5.4; SMARCA2 activ: -1.0

What do the screens show for `Cc1ccc2c(C(=O)CSc3ccccc3)c(C)[nH]c2c1`?
HSF1 activator: 54.6*; HSF1 inhib: 24.3; MITF TRPM1 HTS: 26.5; SMARCA2 activ: 4.1

What do the screens show for `Cc1occc1C(=O)N/N=C/C=C/c1ccccc1[N+](=O)[O-]`?
HSF1 activator: -0.5; HSF1 inhib: -1.6; MITF TRPM1 HTS: 20.3; Wnt act: 2.8; SMARCA2 activ: 6.3

How did CCOC(=O)C(c1nc2ccccc2[nH]1)n1c(-c2ccccn2)nc2ccccc21 (stereo not given) do in these assays?
Wnt act: 1.3; esBAF inh: 49.4*; SMARCA2 activ: -0.4

What do the screens show for `O=C(O)c1cc(OCc2ccccc2)cc(OCc2ccccc2)c1`?
HSF1 activator: -8.2; HSF1 inhib: -4.0; MITF TRPM1 HTS: -3.3; Wnt act: -0.4; esBAF inh: -0.8; SMARCA2 activ: 0.1

Results for Cc1ccc(/C=N/N=C/c2ccc(C)cc2)cc1 ?
HSF1 activator: 13.4; HSF1 inhib: -2.9; MITF TRPM1 HTS: -1.1; Wnt act: 3.8; esBAF inh: 56.9*; SMARCA2 activ: 6.2

What do the screens show for `Cc1ccc(NC(=O)CCc2nnc3ccc(NCc4ccco4)nn23)cc1`?
HSF1 activator: -2.1; HSF1 inhib: 2.2; MITF TRPM1 HTS: 2.6; Wnt act: 0.2; esBAF inh: 13.4; SMARCA2 activ: 0.4

Results for CC(C)(C)C(=O)/C=C(N)/C=C/c1ccccc1 ?
HSF1 activator: 5.7; HSF1 inhib: 19.7; MITF TRPM1 HTS: 73.6; esBAF inh: 56.6*; SMARCA2 activ: 4.0

Results for CCn1c(C)nc2cc(C(=O)NNC(=S)NC(=O)c3ccccc3)ccc21 ?
HSF1 activator: -59.9; HSF1 inhib: -53.2*; MITF TRPM1 HTS: 1.0; Wnt act: -1.4; SMARCA2 activ: -1.7

How did O=C(N/N=C/c1cccnc1)c1ccc2c(c1)OCO2 do in these assays?
HSF1 activator: -66.6; HSF1 inhib: -59.3*; MITF TRPM1 HTS: 24.3; Wnt act: 8.5; esBAF inh: 41.9; SMARCA2 activ: 4.8

How did CCOc1ccc2c(c1)sc(=NC(=O)C1CC1)n2C do in these assays?
HSF1 activator: 11.3; HSF1 inhib: 5.1; MITF TRPM1 HTS: 5.9; Wnt act: -1.3; esBAF inh: 59.9*; SMARCA2 activ: 5.7
